For some of these results: Potency and affinity values are given separately.

Common to all, as to parameters: scale not given: direction of the effect not stated beside the values
Assay [1] addresses Protein translocase subunit SecA (Escherichia coli (strain K12)) (UniProt P10408). Description: Assay to Identify E. coli SecA ATPase Inhibitors. The note with it: 30 µM. Format: functional.
Assay [2] concerns the target T1, Ubiquitin-activating enzyme e1, putative (Leishmania donovani (strain BPK282A1)) (UniProt E9BSI1).
T1 sequence (whole entry): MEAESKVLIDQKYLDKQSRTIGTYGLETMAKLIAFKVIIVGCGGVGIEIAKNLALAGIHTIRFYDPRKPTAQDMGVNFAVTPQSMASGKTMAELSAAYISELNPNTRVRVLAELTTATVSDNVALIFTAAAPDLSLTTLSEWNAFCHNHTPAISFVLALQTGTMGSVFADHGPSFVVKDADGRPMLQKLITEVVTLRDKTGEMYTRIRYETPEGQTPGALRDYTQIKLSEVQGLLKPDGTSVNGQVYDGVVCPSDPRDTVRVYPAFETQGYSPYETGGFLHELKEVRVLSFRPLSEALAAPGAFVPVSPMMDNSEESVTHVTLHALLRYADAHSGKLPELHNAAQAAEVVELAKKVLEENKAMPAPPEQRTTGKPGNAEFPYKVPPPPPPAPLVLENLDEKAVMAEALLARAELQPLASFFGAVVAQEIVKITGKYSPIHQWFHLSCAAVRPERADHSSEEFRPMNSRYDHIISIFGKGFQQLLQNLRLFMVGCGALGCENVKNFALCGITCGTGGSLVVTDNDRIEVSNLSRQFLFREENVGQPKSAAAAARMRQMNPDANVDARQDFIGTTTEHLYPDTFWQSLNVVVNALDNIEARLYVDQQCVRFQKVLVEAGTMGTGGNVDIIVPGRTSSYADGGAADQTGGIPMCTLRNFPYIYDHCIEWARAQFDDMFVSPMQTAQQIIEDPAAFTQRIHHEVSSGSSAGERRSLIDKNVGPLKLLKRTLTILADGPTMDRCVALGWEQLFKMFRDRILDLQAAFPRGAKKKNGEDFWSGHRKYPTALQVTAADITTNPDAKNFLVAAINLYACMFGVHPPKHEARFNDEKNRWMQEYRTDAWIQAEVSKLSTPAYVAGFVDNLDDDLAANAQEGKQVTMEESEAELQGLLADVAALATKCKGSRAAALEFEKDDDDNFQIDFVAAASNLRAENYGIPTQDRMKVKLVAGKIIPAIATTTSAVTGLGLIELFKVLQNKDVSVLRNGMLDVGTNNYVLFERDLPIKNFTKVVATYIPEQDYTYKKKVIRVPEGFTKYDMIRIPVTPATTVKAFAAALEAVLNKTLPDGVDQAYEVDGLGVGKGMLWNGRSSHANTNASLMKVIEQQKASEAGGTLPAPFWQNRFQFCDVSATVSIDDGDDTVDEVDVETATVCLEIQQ
In words: Leishmania donovani Ubiquitin Activating Enzyme (LdE1). The assay is classed as functional. The note with it: 30 µM.

Assay [3] addresses AMP-activated protein kinase, AMPK (Homo sapiens) (UniProt P54646+O43741+P54619+Q9UGJ0+Q9Y478+Q13131+Q9UGI9). In words: AMP-dependent Kinase enzyme assay. An in vitro enzyme assay that detects ADP turnover that is directly proportional to AMPK activity. This uses naive AMPK that is activated during the assay with MK-8722. The assay is classed as functional. The note with it: 30 µM.

Assay [4] concerns the target Sialic acid-binding Ig-like lectin 9 (Homo sapiens) (UniProt Q9Y336). Description: Hs-Siglec9 ALPHAscreen SOP 20170721. The note with it: 10 µM.
The next assay concerns Trypanosoma cruzi. Description: Trypanosoma cruzi phosphomannomutase and mannose-1-phosphate guanylyltransferase assay. The note with it: 10 µM. Format: functional.
The target in assay [5] is T2, Arginase-2, mitochondrial (Homo sapiens) (UniProt P78540).
T2 sequence (whole entry): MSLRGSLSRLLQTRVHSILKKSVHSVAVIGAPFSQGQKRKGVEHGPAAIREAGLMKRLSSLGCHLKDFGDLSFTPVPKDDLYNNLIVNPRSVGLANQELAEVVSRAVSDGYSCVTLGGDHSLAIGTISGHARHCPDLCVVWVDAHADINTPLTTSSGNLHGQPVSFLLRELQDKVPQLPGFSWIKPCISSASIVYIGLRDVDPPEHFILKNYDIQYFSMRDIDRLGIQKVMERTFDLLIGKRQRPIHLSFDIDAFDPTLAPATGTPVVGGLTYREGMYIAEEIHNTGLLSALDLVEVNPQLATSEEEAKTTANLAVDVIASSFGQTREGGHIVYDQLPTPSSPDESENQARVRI
In words: in vitro enzyme assay to detect the production of urea directly proportional to the activity of Arginase II. Further: in the data most compounds retested in dose-response had high values. The note with it: 33.3 µM. The assay is classed as functional.

The target of assay [6] is T3, Proteasome subunit beta (Trypanosoma cruzi) (UniProt O96673).
T3 sequence (whole entry): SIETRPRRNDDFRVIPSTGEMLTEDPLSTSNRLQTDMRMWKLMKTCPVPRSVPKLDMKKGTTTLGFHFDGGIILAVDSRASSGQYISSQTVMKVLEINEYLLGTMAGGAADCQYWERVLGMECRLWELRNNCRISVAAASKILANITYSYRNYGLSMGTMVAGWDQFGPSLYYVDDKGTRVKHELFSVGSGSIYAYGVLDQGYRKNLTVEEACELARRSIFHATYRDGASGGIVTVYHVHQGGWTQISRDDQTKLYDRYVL
Description: Trypanosoma cruzi proteasome chymotrypsin-like activity (TcProtChymo) assay. Further: in the data most compounds retested in dose-response had high values. The note with it: 9.37 µM. Format: functional.

For a further assay, the species on record is Homo sapiens. In words: To identify inhibition of the IFN signalling (Jak-Stat) pathway via expression of an eGFP reporter gene under the control of an IFN-stimulated response element (ISRE) containing MxA promoter. Format: functional. The note with it: 30 µM.
In assay [7] the target is T4, Tyrosyl-tRNA synthetase, putative (Trypanosoma cruzi (strain CL Brener)) (UniProt Q4DSP6).
T4 sequence (whole entry): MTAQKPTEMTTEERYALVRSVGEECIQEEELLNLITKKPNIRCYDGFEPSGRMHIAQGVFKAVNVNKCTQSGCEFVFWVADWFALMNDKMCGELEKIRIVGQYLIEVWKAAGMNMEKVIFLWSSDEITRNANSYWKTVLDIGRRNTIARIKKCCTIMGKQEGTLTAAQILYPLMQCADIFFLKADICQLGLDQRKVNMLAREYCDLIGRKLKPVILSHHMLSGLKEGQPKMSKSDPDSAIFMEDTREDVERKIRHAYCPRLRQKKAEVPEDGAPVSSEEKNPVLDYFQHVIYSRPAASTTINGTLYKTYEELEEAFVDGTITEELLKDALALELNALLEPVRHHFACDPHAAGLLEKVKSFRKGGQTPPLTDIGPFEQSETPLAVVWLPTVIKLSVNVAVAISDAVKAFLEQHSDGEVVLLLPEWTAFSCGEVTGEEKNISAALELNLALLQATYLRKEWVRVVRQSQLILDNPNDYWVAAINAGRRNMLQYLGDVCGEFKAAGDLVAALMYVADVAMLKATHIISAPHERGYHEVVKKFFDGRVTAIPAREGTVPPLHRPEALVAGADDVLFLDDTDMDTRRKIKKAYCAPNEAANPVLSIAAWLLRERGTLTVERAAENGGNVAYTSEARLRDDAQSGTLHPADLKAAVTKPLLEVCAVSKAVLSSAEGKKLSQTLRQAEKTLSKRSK
In words: Trypanosoma cruzi tyrosyl tRNA synthetase (TcYRS) _High Tyrosine SOP. Further: in the data most compounds retested in dose-response had high values. The note with it: 30 µM. Format: functional.

Assay [8] concerns the target T4, Tyrosyl-tRNA synthetase, putative (Trypanosoma cruzi (strain CL Brener)). In words: Trypanosoma cruzi tyrosyl tRNA synthetase (TcYRS) SOP. Format: functional. The note with it: 30 µM.
Assay [9] deals with Chromo domain-containing protein 1 (Saccharomyces cerevisiae (strain ATCC 204508 / S288c) (Baker's yeast)) (UniProt P32657). In words: ScCHD-1 Enzyme Inhibition Assay. Further: in the data most compounds retested in dose-response had high values. The assay is classed as functional. The note with it: 30 µM.
Chromo domain-containing protein 1 (Saccharomyces cerevisiae (strain ATCC 204508 / S288c) (Baker's yeast)), sequence (P32657 whole entry, the tested form may be a part): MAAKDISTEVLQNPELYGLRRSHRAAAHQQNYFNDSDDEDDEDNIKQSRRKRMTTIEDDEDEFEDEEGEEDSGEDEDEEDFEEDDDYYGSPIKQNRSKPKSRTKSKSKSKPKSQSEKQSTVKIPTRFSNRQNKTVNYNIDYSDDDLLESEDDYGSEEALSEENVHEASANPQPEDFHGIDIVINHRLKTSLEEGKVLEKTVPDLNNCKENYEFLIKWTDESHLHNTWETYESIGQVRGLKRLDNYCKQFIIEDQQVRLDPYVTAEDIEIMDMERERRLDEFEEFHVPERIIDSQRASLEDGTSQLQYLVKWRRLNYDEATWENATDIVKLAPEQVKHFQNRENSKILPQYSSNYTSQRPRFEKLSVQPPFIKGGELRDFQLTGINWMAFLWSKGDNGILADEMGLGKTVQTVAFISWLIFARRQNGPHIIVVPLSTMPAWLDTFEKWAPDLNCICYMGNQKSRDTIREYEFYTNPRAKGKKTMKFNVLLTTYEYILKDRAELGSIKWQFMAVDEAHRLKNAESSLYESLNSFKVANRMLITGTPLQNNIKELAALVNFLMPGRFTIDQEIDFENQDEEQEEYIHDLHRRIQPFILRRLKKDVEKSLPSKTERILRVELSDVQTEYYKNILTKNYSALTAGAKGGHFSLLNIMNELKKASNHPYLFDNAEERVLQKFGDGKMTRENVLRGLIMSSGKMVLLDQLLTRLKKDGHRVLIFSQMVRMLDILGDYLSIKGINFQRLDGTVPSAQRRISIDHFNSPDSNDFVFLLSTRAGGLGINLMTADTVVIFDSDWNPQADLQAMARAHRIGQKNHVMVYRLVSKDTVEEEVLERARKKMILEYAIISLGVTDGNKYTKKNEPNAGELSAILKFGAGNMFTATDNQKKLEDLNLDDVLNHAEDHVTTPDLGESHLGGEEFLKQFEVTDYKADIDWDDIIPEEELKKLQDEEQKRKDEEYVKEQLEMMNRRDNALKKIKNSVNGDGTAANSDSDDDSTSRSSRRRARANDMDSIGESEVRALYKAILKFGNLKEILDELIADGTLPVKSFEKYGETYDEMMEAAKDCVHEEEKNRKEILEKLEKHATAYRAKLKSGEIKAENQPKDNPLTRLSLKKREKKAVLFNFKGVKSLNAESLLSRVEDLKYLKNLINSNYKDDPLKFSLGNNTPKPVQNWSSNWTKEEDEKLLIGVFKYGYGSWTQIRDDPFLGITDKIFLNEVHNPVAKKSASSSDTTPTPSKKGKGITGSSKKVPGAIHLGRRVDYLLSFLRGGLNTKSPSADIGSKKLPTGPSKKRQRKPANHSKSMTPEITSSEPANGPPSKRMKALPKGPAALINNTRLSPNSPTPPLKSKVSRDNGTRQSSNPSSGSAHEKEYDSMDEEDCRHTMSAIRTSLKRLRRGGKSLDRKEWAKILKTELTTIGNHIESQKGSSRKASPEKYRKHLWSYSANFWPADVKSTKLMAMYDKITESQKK

Sialic acid-binding Ig-like lectin 9 (Homo sapiens), sequence (Q9Y336 whole entry): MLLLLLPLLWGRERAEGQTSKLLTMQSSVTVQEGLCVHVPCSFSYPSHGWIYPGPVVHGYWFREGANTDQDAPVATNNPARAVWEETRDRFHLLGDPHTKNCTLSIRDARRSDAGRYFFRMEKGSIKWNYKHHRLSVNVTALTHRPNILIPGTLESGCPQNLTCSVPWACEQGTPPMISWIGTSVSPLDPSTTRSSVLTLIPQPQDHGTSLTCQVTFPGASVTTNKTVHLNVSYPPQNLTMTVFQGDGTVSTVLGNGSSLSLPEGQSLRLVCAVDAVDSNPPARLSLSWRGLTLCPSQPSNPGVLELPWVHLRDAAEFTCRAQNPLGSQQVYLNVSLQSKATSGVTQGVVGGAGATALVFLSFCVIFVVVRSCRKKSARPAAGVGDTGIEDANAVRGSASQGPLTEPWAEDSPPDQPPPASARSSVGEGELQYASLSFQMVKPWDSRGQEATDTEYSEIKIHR
Protein translocase subunit SecA (Escherichia coli (strain K12)), sequence (P10408 whole entry): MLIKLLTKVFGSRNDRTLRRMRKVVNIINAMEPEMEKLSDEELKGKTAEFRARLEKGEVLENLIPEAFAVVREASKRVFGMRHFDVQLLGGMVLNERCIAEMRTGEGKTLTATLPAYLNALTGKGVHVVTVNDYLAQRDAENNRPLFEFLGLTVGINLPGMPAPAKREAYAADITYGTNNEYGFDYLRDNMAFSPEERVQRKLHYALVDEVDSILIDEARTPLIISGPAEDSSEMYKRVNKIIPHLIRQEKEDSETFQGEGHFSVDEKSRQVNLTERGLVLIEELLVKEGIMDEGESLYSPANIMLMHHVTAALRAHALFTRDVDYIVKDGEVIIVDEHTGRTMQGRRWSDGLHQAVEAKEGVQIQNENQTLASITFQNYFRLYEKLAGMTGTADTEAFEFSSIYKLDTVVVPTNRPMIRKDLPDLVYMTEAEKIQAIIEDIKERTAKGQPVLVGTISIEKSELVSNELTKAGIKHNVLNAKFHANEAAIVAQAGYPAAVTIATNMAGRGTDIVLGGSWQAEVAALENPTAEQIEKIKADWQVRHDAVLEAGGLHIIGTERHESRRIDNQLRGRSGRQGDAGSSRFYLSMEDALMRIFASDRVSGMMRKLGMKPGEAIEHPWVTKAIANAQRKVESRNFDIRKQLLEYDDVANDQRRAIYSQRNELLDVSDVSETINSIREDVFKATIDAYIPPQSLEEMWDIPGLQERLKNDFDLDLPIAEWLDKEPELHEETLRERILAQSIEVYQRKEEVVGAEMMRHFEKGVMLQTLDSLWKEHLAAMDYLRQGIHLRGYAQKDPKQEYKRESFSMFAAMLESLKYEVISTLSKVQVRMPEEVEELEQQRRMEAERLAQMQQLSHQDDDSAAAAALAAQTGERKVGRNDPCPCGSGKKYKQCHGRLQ

As to `Cc1cnn(CC2CN(c3ncnc4ccsc34)CCO2)c1` (stereo unspecified), the Percent Effect in assay [1] was -2.74%; in [2], 2.7%; in assay [3] it was 4.84%; in [4], -10%; in the assay with Trypanosoma cruzi, 6.05%; in assay [5], -2.5%. Besides, the Percent Effect in [6] was 19.7%; in the assay filed under Homo sapiens it was 75.7%; in assay [7], 11.9%; in assay [8], 15.8%; in [9] it was -0.587%.

Turning to `COc1ccc(OC)c(C2C3=C(COC3=O)Nc3[nH]nc(C)c32)c1` (stereo unspecified), the Percent Effect is -1.85% in assay [1]; 17.3% in [2]; 0.267% in assay [3]; -8.04% in assay [4]; 5.11% with Trypanosoma cruzi; 17.1% in assay [5]. In addition, the Percent Effect is 3.33% in [6]; 7.65% in the assay listed under Homo sapiens; 4.23% in assay [7]; 10.3% in assay [8]; -11.1% in assay [9].

For the compound `Cc1ccc(N2CCCC(NCc3ccncc3)C2)nn1` (stereo unspecified), the Percent Effect is -2.1% in [1]; 11.4% in [2]; -4.43% in assay [3]; -7.21% in [4]; 0.718% in the assay with Trypanosoma cruzi; -3.23% in assay [5]. For the same compound, the Percent Effect is 26.8% in assay [6]; -2.46% in the assay listed under Homo sapiens; 0% in assay [7]; 2.53% in assay [8]; -31.9% in assay [9].

On to `Cc1nc(C)n(CC2CCCN(Cc3cccc(C#N)c3)C2)n1` (stereo unspecified), for which the Percent Effect is -3.63% in [1]; -18.9% in assay [2]; -7.23% in assay [3]; 5.42% in assay [4]; -1.23% with Trypanosoma cruzi; -7.62% in [5]. In addition, the Percent Effect in assay [6] was 5.59%; in the assay listed under Homo sapiens, 3.79%; in [7] it was 6.4%; in assay [8], 13.6%; in assay [9] it was -5.48%.

With `CCc1nnc2n1CCN(C(=O)c1ccc3nc(C)c(C)nc3c1)C2`, the Percent Effect was -3.88% in assay [1]; 1.39% in assay [2]; 140% in assay [3]; 3.38% in assay [4]; 5.34% in the assay on Trypanosoma cruzi; -1.32% in [5]. Besides, the Percent Effect is 20.7% in [6]; -6.8% in the assay listed under Homo sapiens; 5.26% in assay [7]; 15.4% in [8]; -2.97% in assay [9].

As for `CN(C(=O)Cn1nc(-c2cccs2)ccc1=O)C1CCS(=O)(=O)C1` (stereo unspecified), the Percent Effect was -7.27% in assay [1]; 0% in assay [2]; -37.7% in [3]; -0.941% in assay [4]; -7.3% with Trypanosoma cruzi; 1.18% in assay [5]. Moreover, the Percent Effect is 14.9% in assay [6]; 19.4% in the assay filed under Homo sapiens; -5.32% in assay [7]; -10.4% in assay [8]; -7.9% in [9].

In the case of `CCNc1cc2c(nn1)CCN(C(=O)c1ccc3cc[nH]c3c1)C2`, the Percent Effect in assay [1] was -5.7%; in [2] it was 5.26%; in assay [3], 1.7%; in assay [4] it was 1.43%; in the assay on Trypanosoma cruzi it was 6.96%; in assay [5] it was -2.3%. Besides, the Percent Effect in assay [6] was 1.34%; in the assay filed under Homo sapiens it was -2.63%; in assay [7] it was 8.33%; in assay [8], 19.5%; in assay [9], -7.29%.

For `c1cncc(COCc2nnc3n2CCN(Cc2ccoc2)C3)c1`, the Percent Effect in assay [1] is -1.23%; in assay [2], 18.2%; in assay [3], 3.03%; in assay [4], 9.78%; with Trypanosoma cruzi it was 5.21%; in assay [5], -8.28%. For the same compound, the Percent Effect in assay [6] worked out at 21%; in the assay listed under Homo sapiens, 8.47%; in assay [7], 6.45%; in [8], 16.1%; in assay [9], 0.555%.

For `Cc1cnn(C2CCCN(C(=O)C3=NN(C)C(=O)CC3)C2)c1` (stereo unspecified), the Percent Effect in [1] was -6.81%; in assay [2], 21.6%; in [3] it was -15.8%; in assay [4], 11.8%; with Trypanosoma cruzi, 8.4%; in assay [5], 3.21%. The Percent Effect in assay [6] was 15.7%; in the assay filed under Homo sapiens it was 2.98%; in assay [7] it was 8.37%; in assay [8], 13.6%; in assay [9], -12.6%.

As to `CCN1CCOC(CNCc2ccccc2OCC(=O)N(C)C)C1` (stereo unspecified), the Percent Effect is -1.78% in assay [1]; 0% in assay [2]; -9.78% in [3]; 0.0919% in assay [4]; 8.31% in the assay with Trypanosoma cruzi; -2.88% in assay [5]. Besides, the Percent Effect in assay [6] is -4.32%; in the assay listed under Homo sapiens, -7.21%; in assay [7], 1.48%; in [8], 13.6%; in assay [9], -2.56%.

As to `O=C(NCc1cccc(F)c1)N1CCC2(CC(=O)N(c3ccsc3)C2)C1` (stereo unspecified), the Percent Effect in assay [1] is -3.47%; in assay [2] it was 8.11%; in assay [3] it was -0.642%; in [4] it was -0.223%; in the assay with Trypanosoma cruzi it was 1.95%; in [5], 0.833%. For the same compound, the Percent Effect in [6] is 15.1%; in the assay listed under Homo sapiens, -5.74%; in assay [7], 9.9%; in assay [8] it was 15.8%; in [9], -4.87%.
